Screening data (PubChem)
The list is not random: actives were taken first. Their share in the collection is about 3.7%.
tim10-1 inh – growth inhibitors of tim10-1 mutant yeast; S. cerevisiae tim10-1 ts strain growth, BacTiter-Glo, 24 h; inhibition, % at 20 µM; hit rate 2.2% among 330,000; AID 463190;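 active = inhibition of at least 40%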;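 note: mutant grown at 25 °C; 0% = DMSO wells with yeast and 100% = wells holding no yeast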
tim23-1 inh – growth inhibitors of tim23-1 mutant yeast. S. cerevisiae tim23-1 growth, BacTiter-Glo luminescence, 24 h. inhibition, % at 20 µM. hit rate 1.3% among 330,000;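 active = growth inhibition of the mutant yeast at or above 50%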;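 note: temperature-sensitive mutant grown at 25 °C; plate controls were DMSO-treated mutant yeast for no effect and medium wells lacking yeast for full effect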
TIM10 inh – growth inhibitors of TIM10 yeast strain. S. cerevisiae TIM10 strain growth, BacTiter-Glo luminescence, 24 h. inhibition, % at 10 µM. hit rate 1.4% among 330,000. AID 463195;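 active = inhibition of 40% or more at the single tested concentration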;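 note: wild-type TIM10 isogenic control strain grown at permissive 25 °C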
V-ATPase pH – regulators of yeast V-ATPase proton transport; S. cerevisiae, pHLuorin cytosolic pH fluorescence; response, % at 10 µM; hit rate 0.37% among 350,000; AID 504577; in the data active = response mostly above about 7.3%, no sharp cut-off; inactive = mostly below about 5.4%; note: actives read high
PfHsp90 set2 – growth inhibition of yeast expressing Plasmodium Hsp90. S. cerevisiae expressing PfHsp90, BacTiter-Glo ATP, 48 h; yeast lacking PDR1 and PDR3 efflux regulators. inhibition, % at 9.4 µM. hit rate 0.32% among 310,000. AID 504621;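 active = every replicate shows inhibition above about 80%, whatever the replicate mean, limit read from the data; inconclusive = mean inhibition reaches the set limit but some replicate falls short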;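 note: 0% = DMSO neutral controls and 100% = 20 µM radicicol positive controls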
tim10-1 conf – confirmation of tim10-1 mutant yeast growth inhibitors; shares compounds with tim10-1 inh; hit rate 56% among 7,400; AID 463213; inhibition, % at 20 µM; S. cerevisiae tim10-1 ts strain growth, BacTiter-Glo, 24 h;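 active = inhibition of yeast growth at or above a set limit in either of two repeat tests at 20 µM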;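 note: tim10-1 mutant grown at permissive 25 °C to find synthetic lethal compounds; 0% = DMSO yeast wells and 100% = medium wells without yeast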
tim10 confirm – confirmation of TIM10 yeast growth inhibitors; hit rate 63% among 4,600; shares compounds with TIM10 inh; S. cerevisiae tim10 strain growth, BacTiter-Glo luminescence, 24 h; inhibition, % at 10 µM;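 active = inhibition of yeast growth at or above a set limit in either of two replicates at 10 µM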;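 note: this counterscreen used the strain with wild-type TIM10; 0% = yeast with DMSO and 100% = medium wells lacking yeast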
Numbers without * were called inactive; ? = inconclusive; · = no result given.

SMILES	tim10-1 inh	tim23-1 inh	TIM10 inh	V-ATPase pH	PfHsp90 set2	tim10-1 conf	tim10 confirm
O=C(CSc1nnc(-c2ccccn2)n1Cc1ccco1)c1ccc(Cl)cc1	13.9	34.7	2.7	2.7	·	·	·
COc1ccc(NC(=O)C2CCN(c3nc(C)cc(C)n3)CC2)cc1	14.6	2.8	9.0	0.1	·	·	·
Cc1cccc(Cc2cnc(NC(=O)c3ccc(C)o3)s2)c1	55.2*	47.7	45.2*	1.0	-14.4	39.6*	48.1*
COc1cccc(NC(=S)NN=C2CCCCCC2)c1	44.9*	34.5	41.0*	1.3	9.6	36.5*	30.8
CC[n+]1c(/C=C/c2c[nH]c3ccccc23)ccc2cc(C)ccc21	67.4*	26.8	58.9*	8.2*	24.1	70.0*	37.8*
C=CCn1c(O)c(N=NC(=S)Nc2ccccc2F)c2ccccc21	47.5*	14.1	45.6*	1.3	-124.8	43.7*	29.1
Cc1cc(CC(C)C)n(-c2nc3ccccc3c(=O)n2OCC(=O)N(C)C)n1	15.3	18.0	5.0	6.2	-1.7	·	·
Cc1cccc(C(=O)Nc2ccc3ccccc3c2)c1	1.1	18.3	20.5	-0.9	-24.2	·	·
O=[N+]([O-])c1ccc(S(=O)(=O)c2cccc(C(F)(F)F)c2)nc1	74.5*	46.0	75.5*	3.0	81.1*	73.7*	65.7*
COc1ccc(C(=O)NCCn2ccc3ccccc32)cc1	-11.3	25.6	3.4	-0.4	5.3	·	·
O=C(/C=C/c1cccs1)c1cc(F)ccc1OC(=O)N1CCOCC1	52.7*	47.1	53.9*	7.7	-11.4	54.8*	-26.4
O=C(N/C(=C/c1ccccc1F)C(=O)N1CCCCC1)c1ccccc1	6.6	8.6	0.5	3.2	-9.1	·	·
CC(NC(=O)/C(C#N)=C/c1ccc([N+](=O)[O-])o1)c1ccccc1 (configuration not stated)	50.4*	-71.1	61.7*	93.7*	-5.8	23.1	92.8*
Cc1cc(NCCOCCO)n2ncc(-c3ccc(Cl)cc3)c2n1	56.9*	35.5	42.2*	3.9	-11.7	44.5*	50.5*
O=S(=O)(c1ccccc1)c1ccc(NCc2ccco2)cc1	43.1*	45.6	42.2*	1.1	-52.6	38.4*	39.1*
O=C1ON=C(c2ccccc2)/C1=C/c1ccco1	35.8	41.3	18.7	15.4	·	·	·
COc1ccc(NC(=O)CCS(=O)(=O)c2ccc(Br)s2)cc1	11.8	17.3	0.2	1.7	17.0	·	·
COc1cccc(-n2ccn(CC(=O)NCCc3ccccc3)c(=O)c2=O)c1	0.4	-6.4	-5.1	-1.4	18.8	·	·
Cc1ccsc1C1Nc2ccccc2-c2nc3ccccc3n21 (configuration not stated)	51.3*	49.8	54.3*	1.1	4.6	39.0*	-16.3
O=C(Nc1ccc(-n2cnnn2)cc1)c1cc(S(=O)(=O)N2CCCC2)ccc1Cl	-1.4	5.1	-9.5	0.1	·	·	·
O=C(N/N=C/c1coc2ccccc2c1=O)c1ccccc1	1.1	21.6	19.3	4.0	8.9	·	·
O=C(Nc1ccc(Cl)cc1)N(Cc1cccs1)Cc1cccs1	47.2*	46.8	57.2*	0.9	2.2	41.0*	-16.8
Cc1cccc(N2CCN(C(=O)c3ccc(N4CCCC4=O)cc3)CC2)c1C	44.7*	4.6	41.9*	0.6	7.8	30.8*	15.9
O=C1/C(=C/c2ccncc2)CCc2ccccc21	50.1*	47.4	45.1*	6.6	8.8	56.2*	55.3*
CC(OC(=O)c1cc(=O)c2cc(Cl)ccc2o1)C(=O)N1CCCC1 (configuration not stated)	-5.5	-4.5	-5.3	3.1	·	·	·
C[N+](C)(CCOc1ccccc1)Cc1ccccc1	·	·	·	4.2	4.8	·	·
O=C(OCC(=O)N1CCNC1=O)c1ccccc1Cl	·	·	·	-0.1	·	·	·
O=Cc1ccccc1Oc1ccccc1	4.8	4.6	6.7	2.5	-8.8	·	·
O=c1c2ccccc2nc(/C=C/c2ccc([N+](=O)[O-])o2)n1CCCO	86.2*	-15.7	58.8*	0.8	-21.6	83.0*	22.3
